# BoNT F protease: BoNT/F light chain protease inhibitors, primary screen, biochemical, flow cytometry, MLPCN library; inhibition, % at 10 µM; actives 0.22% (n = 360,000); Multiplex microsphere protease cleavage assay; in the data active = inhibition above about 35%, passing the limit was not always enough; inconclusive = no clear call, values can overlap the other calls
# Bead autofluor: flagged as autofluorescent in microsphere protease counterscreen; compound autofluorescence counterscreen, microsphere flow cytometry; hits give high values; fluorescence intensity (concentration not given with the values); actives 3.1% (n = 360,000); AID 624483; in the data active = fluorescence intensity above about 16000; inconclusive = no clear call, values can overlap the other calls
# Anthrax LF inh2: Bacillus anthracis LF protease inhibitors, primary screen, biochemical, multiplex microsphere, MLPCN library. actives 0.12% (n = 360,000). Lethal factor (Bacillus anthracis), P15917. inhibition, % at 10 µM. multiplex microsphere protease cleavage assay
# Target sequence (P15917 whole entry, looked up): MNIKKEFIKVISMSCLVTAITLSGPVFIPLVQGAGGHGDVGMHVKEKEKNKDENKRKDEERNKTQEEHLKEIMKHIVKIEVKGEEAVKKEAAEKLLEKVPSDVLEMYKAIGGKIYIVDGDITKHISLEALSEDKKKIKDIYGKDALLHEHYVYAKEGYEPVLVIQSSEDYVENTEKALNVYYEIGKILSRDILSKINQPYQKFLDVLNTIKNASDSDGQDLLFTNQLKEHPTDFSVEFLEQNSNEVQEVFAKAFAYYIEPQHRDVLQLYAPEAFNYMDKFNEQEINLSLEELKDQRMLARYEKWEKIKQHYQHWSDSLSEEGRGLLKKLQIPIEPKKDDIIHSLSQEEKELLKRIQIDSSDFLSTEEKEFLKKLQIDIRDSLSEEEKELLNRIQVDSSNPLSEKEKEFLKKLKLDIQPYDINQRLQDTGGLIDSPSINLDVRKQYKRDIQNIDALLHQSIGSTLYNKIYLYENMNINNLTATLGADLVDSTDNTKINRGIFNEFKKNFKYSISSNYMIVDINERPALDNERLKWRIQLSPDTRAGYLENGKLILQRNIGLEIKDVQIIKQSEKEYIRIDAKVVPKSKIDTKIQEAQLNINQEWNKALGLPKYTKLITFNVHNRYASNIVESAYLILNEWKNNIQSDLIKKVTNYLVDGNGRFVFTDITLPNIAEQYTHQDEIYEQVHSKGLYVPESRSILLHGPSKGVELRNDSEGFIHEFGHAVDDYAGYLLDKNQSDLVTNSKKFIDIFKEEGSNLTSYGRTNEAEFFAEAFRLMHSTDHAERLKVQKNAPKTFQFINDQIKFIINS
# BoNT-A LC inh2: BoNT/A light chain protease inhibitors, primary screen, biochemical, flow cytometry, MLPCN library. Botulinum neurotoxin type A light chain protease (Clostridium botulinum A str. ATCC 3502). multiplex microsphere protease substrate cleavage. inhibition, % at 10 µM. actives 0.17% (n = 360,000)
# 3CLpro inhibitor: SARS-CoV 3CLpro protease inhibitors, primary screen, biochemical, quenched FRET; Replicase polyprotein 1ab (Severe acute respiratory syndrome coronavirus), P0C6X7; inhibition, % at 6 µM; recombinant SARS-CoV 3CLpro, quenched FRET peptide cleavage; actives 0.14% (n = 290,000); in the data active = inhibition above about 12%
# CCHF vOTU inh: CCHFV vOTU protease inhibitors, primary screen, biochemical, Pep-AMC substrate, fluorescence. Crimean-Congo hemorrhagic fever virus L polyprotein viral ovarian tumor (vOTU) protease …. inhibition, % at 11.5 µM. actives 0.55% (n = 370,000); in the data active = inhibition above about 30%
# A number is an active result; i = inactive; ? = inconclusive; nt = not tested or not shown. Shown are actives, neighbours in structure and some others; about 3.9% of the full set was active somewhere. Cut-off read from the data, not from the text of the source, unless noted: active = inhibition above about 30%; inconclusive = no clear call, values can overlap the other calls; inactive = below that.
SMILES,BoNT F protease,Bead autofluor,Anthrax LF inh2,BoNT-A LC inh2,3CLpro inhibitor,CCHF vOTU inh
FC(F)(F)c1cc(-c2cccs2)nc(-n2cc(Br)cn2)n1,i,i,i,i,i,i
COC(=O)Cc1nnn2c1[C@H](C)[C@H](c1cccc(OC)c1OC)OCC2,nt,nt,nt,nt,nt,i
O=C(Nc1c(Cl)cc(Cl)cc1C(=O)NCCN1CCOCC1)c1ccc(Cl)cc1Cl,i,16191,i,i,i,i
CC(=O)N1C[C@@H](CO)[C@@H]2C[C@H]1c1ccccc1N2C,nt,nt,nt,nt,nt,i
Cc1[nH]c2ccccc2c1/C=C(\C#N)S(=O)(=O)c1ccccc1,i,20697,i,i,i,i
CCOC(=O)Cn1c(S(=O)(=O)Cc2ccc(F)cc2)nc(-c2ccccc2)c1-c1ccccc1,i,16161,i,?,i,i
CC(C)C(=O)c1cc2c(cc1NC(=O)c1ccccc1)OCCO2,i,23685,i,?,i,i
O=C(Nc1cccnc1)c1cc2c(ccc3ccccc32)o1,i,23266,i,i,i,nt
CC(C)NC(=O)NC(=O)COC(=O)CCOc1ccccc1,i,24104,i,i,i,i
Cn1c(SCC(=O)Nc2ccccc2-c2ccccc2)nnc1-c1ccccc1,nt,nt,nt,nt,nt,i
COc1ccc(-n2c(COc3ccc(Cl)cc3)nnc2SCC(=O)Nc2ccc(Oc3ccccc3)cc2)cc1,nt,nt,nt,nt,nt,i
COCCOCCOCCC(=O)NC1CC2CCC1(C)C2(C)C (centres undefined),i,21940,i,i,i,i
O=C(O)CSc1ncnc2sc3c(c12)CCC3,i,19351,i,i,i,i
CN(C1=C(N2CCOCC2)C(=O)c2ccccc2C1=O)c1ccccc1,i,i,i,i,i,i
Cc1cccc(NC(=O)c2cccc3c2C(=O)c2ccccc2-3)c1,i,23188,i,i,i,i
Cc1ccc(C)n1-c1ccc(-n2cnnn2)cc1,i,16233,i,i,i,i
Nc1c(-c2ccc(Cl)cc2)cnc2ncnn12,i,23393,i,i,i,i
CSc1nsc(SCC(=O)Nc2cccc(C(C)=O)c2)n1,i,21617,i,i,i,i
Cc1coc(NC(=O)CSc2nc(-c3ccc(Cl)cc3)cc(C(F)(F)F)c2C#N)n1,i,16407,i,i,i,i
Nc1ncnc2c1ncn2[C@@H]1O[C@H](C(=O)N[C@@H](CCc2ccccc2)C(=O)O)[C@@H](O)[C@H]1O,nt,nt,nt,nt,nt,i
CCOC(=O)CSc1nc(-c2ccccc2)nc2ccc(F)cc12,i,?,?,?,i,i
COC(=O)[C@]12C[C@H](CC(=O)N3CCCCC3)C(=O)N(Cc3ccccc3)C1=C[C@H](C(C)C)O[C@@H]2C1CC1,nt,nt,nt,nt,nt,i
Cc1cccc(N2CCN(C(=O)CSc3nnnn3C3CC3)CC2)c1C,i,i,i,i,nt,i
CC1=C(C#N)C(c2ccccc2)C2=C(N1)c1ccccc1C2=O (centres undefined),i,i,i,i,i,i
COc1cc(OC)cc(C(=O)Nc2ncc3c(n2)CC(C)CC3=O)c1 (centres undefined),i,i,i,i,i,i
SMILES,BoNT F protease,Bead autofluor,Anthrax LF inh2,BoNT-A LC inh2,3CLpro inhibitor,CCHF vOTU inh
CCc1ccc(CNC(=O)C2CCCN(c3nnc(C)c4c(C)n(-c5ccccc5)nc34)C2)cc1 (centres undefined),i,20786,i,i,i,i
COC(=O)c1ccc(-n2nnnc2SC)cc1,i,?,i,i,i,i
CCOc1ccc(NC(=O)CN2CCCN(c3ccc(OC)cc3)CC2)cc1,nt,nt,nt,nt,nt,i
Cc1ccc(-c2nnn(CC(=O)N(c3ccccc3)C(C(=O)NCC3CCCO3)c3ccc(Cl)cc3)n2)cc1 (centres undefined),i,i,i,i,i,i
COc1ccc(C2C(=O)N(C3CCCCC3)CC(=O)N2Cc2ccco2)cc1 (centres undefined),i,20572,i,?,i,i
COc1cc(N/C(=C\C(=O)c2ccccc2)c2ccccc2)ccc1Cl,nt,nt,nt,nt,nt,i
O[C@H](COc1cccc(C(F)(F)F)c1)CN1CCC(C(O)(c2ccccc2)c2ccccc2)CC1,nt,nt,nt,nt,nt,i
CC(NC(=O)c1ccc(F)cc1)c1nc2ccccc2n1Cc1ccccc1F (centres undefined),i,26278,i,i,i,nt
O=C(NCc1ccccc1)[C@H]1CCCN1C(=O)[C@H]1CCCN1C(=O)N1CCCCC1,nt,nt,nt,nt,nt,i
COC(=O)[C@]12C[C@H](CC(=O)NCc3cccs3)C(=O)N(Cc3ccco3)C1=C[C@H](C(C)(C)C)O[C@@H]2C,nt,nt,nt,nt,nt,i
O=C(Nc1nc(-c2ccccc2)cs1)C1CCCCN1S(=O)(=O)c1ccc(Cl)cc1 (centres undefined),i,16281,i,i,i,nt
CC(c1ccccc1)n1cc(C(=O)N2CCCC2)nn1 (centres undefined),nt,nt,nt,nt,nt,i
CC(C)OC(=O)CSc1nnc(Cc2ccccc2)n1Cc1ccco1,i,19241,i,i,i,i
CCn1cc([N+](=O)[O-])c(C(=O)N2N=C3/C(=C/c4cccs4)CCCC3C2c2cccs2)n1 (centres undefined),i,21392,i,i,i,i
COc1ccc2nc(N3CCCC3)[nH]c2c1,i,24269,i,?,i,i
CCN(c1ccccc1)S(=O)(=O)c1cc(OC)ccc1OC,i,22526,i,i,i,i
Oc1c(C=C2N=c3ccccc3=N2)sc(=S)n1C1CCCCC1,i,i,33,70,i,i
COC(=O)CSc1nnc(-c2ccncc2)n1N,i,19048,i,i,i,i
CCCCc1c(-c2ccccc2OC)ncn1Cc1ccc(Cl)cc1Cl,nt,nt,nt,nt,nt,i
O=C(CSc1nnc2ncccn12)N1CCCCCC1,i,23133,i,i,i,i
COC(=O)[C@]12C[C@H](CC(=O)NCc3cccc(C(F)(F)F)c3)C(=O)N(CCC3=CCCCC3)C1=C[C@H](C1CCCC1)O[C@@H]2C,nt,nt,nt,nt,nt,i
CCCN1CCc2c(sc(NC(=S)NC(=O)c3ccccc3)c2C#N)C1,i,i,i,58.1,i,i
O=C(CCl)NC1CCCCN(Cc2ccc(OC(F)(F)F)cc2)C1=O (centres undefined),nt,nt,nt,nt,nt,i
CCN1CCN(CC(O)COC(C)C)CC1 (centres undefined),i,20191,i,i,i,i
Cc1ccc2oc(-c3ccc(NC(=O)c4ccc5c(c4)OCO5)cc3)nc2c1,i,i,i,i,i,i
O=S(=O)(CC1NCc2cc(F)ccc21)NCCc1ccccc1 (centres undefined),nt,nt,nt,nt,nt,i
Cc1cccc(NC(=O)CNC(=O)[C@H](CCc2ccccc2)NC(=O)[C@H]2O[C@@H](n3cnc4c(N)ncnc43)[C@H](O)[C@@H]2O)c1C,nt,nt,nt,nt,nt,i
